Outcome data for 68 molecules are collected here from PubChem BioAssay AID1117359 (Southern Research Institute, 2015).

Screen size: about 1,500 compounds; about 460 (31%) were called active.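 How the source made its calls: active means viability at or below 80% at any tested concentration, marking the compound as toxic; inactive means the rest.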 The list is a sample of the results. Results with a measured potency or affinity are listed apart.

This assay can be described thus: THP-1 cell cytotoxicity, dose response, cytotoxicity control for Vif-APOBEC3G degradation inhibitor project, THP-1 cells (AID 1117359). The conditions noted are these: THP-1 viability, CellTiter-Glo luminescence, 72 h; series mostly up to 40 µM. On the technique in general: In ATP-based viability assays light output follows the ATP content of the culture.
Turning to `COc1ccc(CC(=O)Oc2ccc(F)c(F)c2)cc1S(=O)(=O)N1CCOCC1`, the call was inactive.

Turning to `O=C(NCc1ccc(F)cc1)C1CCC(CNc2c(N3CCCCC3)c(=O)c2=O)CC1` (stereo not drawn), the molecule was called inactive.

As to `Cc1ccc(C)c(OCCC(=O)Nc2ccccc2C(=O)NC2CC2)c1`, the result was inactive.

In the case of `CCC(CC)NC(=O)Nc1ccc(F)cc1F`, the outcome was inactive.

As for `CS(=O)(=O)N(C(=O)NC(=O)NC1CCS(=O)(=O)C1)C1CCCCC1` (stereo not drawn), the outcome was inactive.

As for `O=C(CNS(=O)(=O)c1ccc2ccccc2c1)Nc1ccc(F)c(F)c1F`, the molecule was called inactive.

As for `CC(C)(C)NC(=O)CSc1nnc(-c2ccccn2)n1Cc1ccccc1`, the molecule was classed as inactive.

Take `COc1ccc(NC(=O)c2ccc(S(=O)(=O)N3CCOCC3)o2)cc1`: the molecule was called inactive.

With `COc1ccc(OC)c(NC(=O)COC(=O)c2ccc(OC)c(S(=O)(=O)N3CCOCC3)c2)c1`, the result was inactive.

With `CC(=O)Nc1ccc2c(c1)Cc1cc(N3C(=O)C=CC3=O)ccc1-2`, the outcome was inactive.

Regarding `NC(=O)C1CCCN(CC(=O)Nc2ccccc2C(=O)NC2CC2)C1` (stereo not drawn), the molecule was called inactive.

On to `COC(=O)Cc1cc(=O)n(-c2nc3ccccc3[nH]2)[nH]1`, for which the outcome was inactive.

As to `CC(=O)OCCCNc1cc(Sc2nc3ccccc3s2)c2nonc2c1[N+](=O)[O-]`, the molecule was called inactive.

Turning to `CCCC(NCC(=O)Nc1ccccc1C(=O)NC1CC1)c1ccccc1` (stereo not drawn), the molecule was classed as inactive.

As for `Cc1ccc(-n2nc(C)c3c(C)c(CCC(=O)O)c(C)nc32)cc1`, the molecule was called inactive.

For `CCN(CC)CCCNC(=O)CSc1nc(-c2cccs2)cc(C(F)(F)F)n1`, the result was inactive.

As for `COCCn1c(N)c(N(Cc2ccccc2)C(=O)C2CCCCC2)c(=O)[nH]c1=O`, the call was inactive.

Consider `O=C(O)c1ccc(NS(=O)(=O)c2cccc(C(=O)Nc3ccc([N+](=O)[O-])cc3)c2)cc1`, for which the molecule was classed as inactive.

Consider `O=C(CSCc1ccc(Br)cc1)NC1CC1`, for which the outcome was inactive.

On to `CC(c1ccccc1)N(C)CC(=O)NC(=O)NCCC1=CCCCC1` (stereo not drawn), for which the molecule was called inactive.

Turning to `COC(=O)c1ccc(NC(=O)COc2cccc(-n3cnnn3)c2)cc1`, the call was inactive.

Consider `CCOC(=O)C/C(C)=N\Nc1ccc([N+](=O)[O-])cc1[N+](=O)[O-]`, for which the call was inactive.

Regarding `CCOC(=O)c1csc(N)c1-c1ccc([N+](=O)[O-])cc1`, the outcome was inactive.

Regarding `CCOc1ccccc1NC(=O)CCS(=O)(=O)c1ccc(Br)cc1`, the call was inactive.

`CC(=O)N1CCN(c2nc(-c3ccco3)c3c(c2C#N)CC(C)(C)SC3)CC1`: the molecule was called inactive.

On to `CC1CCCN(Cc2c(O)ccc3c2O/C(=C\c2ccco2)C3=O)C1` (stereo not drawn), for which the molecule was classed as inactive.

For the molecule `COc1cccc(-c2nc(-c3cccs3)no2)c1`, the molecule was called inactive.

With `COc1ccc(C(C)=O)cc1CN1C(=O)NC2(CCCC2)C1=O`, the molecule was classed as inactive.

In the case of `O=C(O)C1Nc2c(Cl)cc(Cl)cc2C2C=CCC12` (stereo not drawn), the result was inactive.

On to `COc1ccc(C(=O)N/N=C/c2cccnc2)cc1`, for which the result was inactive.

On to `Cc1ncc(CO)c(/C=N/NC(=O)c2cc(O)c(O)c(O)c2)c1O`, for which the molecule was called inactive.

For `CCOC(=O)c1nn(-c2ccc(Cl)cc2Cl)c(=N)c(C#N)c1C`, the molecule was classed as inactive.

In the case of `CSc1ncccc1C(=O)NCc1nnc2ccccn12`, the call was inactive.

Turning to `COC(=O)C1=C(C)NC(=O)NC1c1ccc2c(c1)OCO2` (stereo not drawn), the molecule was classed as inactive.

As to `Cc1cc(C)n2nc(SC(C)C(=O)N3CCCC3)nc2n1` (stereo not drawn), the molecule was called inactive.

For the molecule `O=C(COC(=O)c1ccccc1Br)Nc1nnc(-c2ccccc2)o1`, the molecule was classed as inactive.

With `O=C(Nc1ccc(F)cc1F)c1noc2c1CCC2`, the outcome was inactive.

Regarding `CCOc1cccc(=O)c2c(C)n(C)c(C)c12`, the molecule was called inactive.

Take `CCOC(=O)Cn1nc(-c2ccccc2)c2cnc3ccc(C)cc3c21`: the outcome was inactive.

Regarding `COc1ccc(/C=C/C(=O)NC(=S)Nc2ccccn2)cc1`, the call was inactive.

On to `C[C@@H]1CCCCO[C@H](CN(C)C(=O)c2ccccc2)[C@@H](C)CN([C@H](C)CO)C(=O)c2cc(NC(=O)NC3CCCCC3)ccc2O1`, for which the outcome was inactive.

For the molecule `COc1cccc(/C=N/n2c(-c3cc(C)[nH]n3)n[nH]c2=S)c1`, the result was inactive.

As to `CS(=O)(=O)N1CCCCC1CCN1CCCCC1` (stereo not drawn), the call was inactive.

With `CCOC(=O)COn1c(=O)c(-c2ccc(Cl)cc2)[n+]([O-])c2ccccc21`, the outcome was inactive.

As to `CCOC(=O)c1cccc2c(=O)c(C(=O)c3ccc(Cl)cc3)c(C(=O)OC)[nH]c12`, the result was inactive.

For `CNC(=O)C(=O)N/N=C/c1cccnc1`, the result was inactive.

As to `COc1cccc(CN2CCSCC2)c1`, the call was inactive.

With `CCNC(=S)Nc1cccc(S(=O)(=O)NC2=NCCC2)c1`, the result was inactive.

For `CC(=O)NCCn1c(SCC(=O)Nc2ccc(C)cc2)nc2ccccc2c1=O`, the outcome was inactive.

For the molecule `CCC(NC(=O)Nc1ccc(O)cc1)(C(F)(F)F)C(F)(F)F`, the molecule was classed as inactive.

On to `CC(=O)N1CCN(c2ccc(NCc3ccc(F)cc3)cc2)CC1`, for which the molecule was called inactive.

Consider `O=C1/C(=C/c2ccco2)SC(=S)N1c1cccnc1`, for which the call was inactive.

With `O=S(=O)(O)c1cc(O)c2c(O)c(N=Nc3cc(Cl)ccc3O)c(S(=O)(=O)O)cc2c1`, the outcome was inactive.

On to `Cc1ccccc1OCCC(=O)Nc1ccccc1C(=O)NC1CC1`, for which the call was inactive.

Consider `CC(=O)Nc1ccc(OCC(=O)N2CCc3ccccc3C2)cc1`, for which the molecule was classed as inactive.

Turning to `O=C(Nc1nnc(SCc2c(Cl)cccc2Cl)s1)c1cccc([N+](=O)[O-])c1`, the outcome was inactive.

For the molecule `O=C(OCC(=O)N1CCN(C(=O)c2ccco2)CC1)c1cc(-c2ccco2)nc2ccccc12`, the molecule was called inactive.

On to `Cc1ccc(N2CC(NC(=O)N3CCN(C(=O)c4ccco4)CC3)CC2=O)cc1` (stereo not drawn), for which the result was inactive.

Consider `COc1cccc(CN2CCNC(=O)C2CC(=O)NCCn2nc(C)cc2C)c1OC` (stereo not drawn), for which the molecule was classed as inactive.

On to `Cc1ccccc1C(=O)NCC(=O)OC(C)C(=O)NC(C)CCc1ccccc1` (stereo not drawn), for which the outcome was inactive.

Turning to `O=C(Nc1nc(-c2ccco2)c(-c2ccco2)s1)C1CCC1`, the outcome was inactive.

As to `c1ccc(CSc2nnc(-c3ccco3)c(-c3ccco3)n2)cc1`, the call was inactive.

Take `CC(C)C[C@H](NC(=O)c1nc[nH]c1C(=O)N1CCN(c2ccccc2)CC1)C(=O)OC(C)(C)C`: the result was inactive.

`O=C(c1ccc2c(c1)[nH]c(=S)n1c3ccccc3nc21)N1CCN(c2cccc(Cl)c2)CC1`: the result was inactive.

For the molecule `Cc1cccc(N2CCN(CC(O)COc3ccc(Cl)cc3)CC2)c1` (stereo not drawn), the molecule was called inactive.

For `COc1ccccc1N1CCN(C(=O)C(F)F)CC1`, the molecule was called inactive.

With `COc1cccc(=O)c2c(C)n(-c3ccc(C(=O)O)cc3)c(C)c12`, the molecule was classed as inactive.

For the molecule `COc1cc(C(=O)Nc2ccc(N3CCCS3(=O)=O)cc2)c([N+](=O)[O-])cc1OC`, the outcome was inactive.
